Values joined by “and” are separate entries in the source; they are usually repeats but may differ in a detail not shown here. Identical values can stand only once. Some structures have more than one record in an assay (separate samples or runs), and their calls can disagree. Active and inactive are the calls of the source.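 How the source made its calls, unless noted: active means thallium flux through the channel raised or lowered by more than 3 SD from vehicle-only wells, actives on both sides; inactive means the rest.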
Columns and labels:
[1] = Wnt pathway potentiators raising nuclear beta-catenin – imaging, WNT3A-conditioned medium, mouse C2C12, NPC library, primary screen (AID 1117326; in the data active means nuclear beta-catenin stimulation mostly above about 4.2%, no sharp cut-off; inactive means mostly below about 10%); details: stronger effect = higher value
[2] = stimulators of insulin release from INS-1E, primary screen, cell-based, 5 mM glucose, NPC library (AID 1117329;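 active means compound raises insulin release from rat beta cells at 5 mM glucose, no numeric limit stated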); details: rat INS-1E insulin secretion, at 10 µM, stronger effect = higher value
[3] = growth inhibition of GSK3B-pretreated HCT116 cells – cell-based, CellTiter-Glo, 0.2 to 20 µM (AID 1117336;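 active means compounds lowering colon cancer cell viability after pretreatment blocking the GSK3B kinase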); details: HCT116 viability after GSK3B inhibitor, at 20 µM, stronger effect = higher value
[4] = inhibition of endothelial tube formation, primary screen, imaging, VEGF stimulated, CD31 staining, tube area, NPC library (AID 1117340;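 active means compound that reduces growth-factor-driven endothelial tube area in a mixed cell culture, no cutoff stated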); details: VEGF-stimulated ADSC/ECFC co-culture, at 10 µM, stronger effect = higher value
[5] = GLP1 release stimulators, primary, NCI-H716, NPC library (AID 1117341;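 active means compound raises GLP1 secretion from the human gut endocrine cells, with no numeric limit stated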); details: NCI-H716 cells, at 10 µM, stronger effect = higher value
[6] = HCT116 colon cancer cell growth inhibition, primary screen, CellTiter-Glo luminescence, NPC library (AID 1117342;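 active means compounds that lower survival of HCT116 colon cancer cells in the luminescence readout, no numeric limit stated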); details: at 20 µM (top of the series)
[7] = reduced SW480 viability measured with CellTiter-Glo, NPC library, primary (AID 1117343;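 active means compounds that lower viability of the colon cancer cells in the luminescence readout, with no numeric limit stated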); details: CellTiter-Glo luminescence; at 20 µM (top of the series)
[8] = NPC library primary testing for decreased DLD-1 cell viability via CellTiter-Glo (AID 1117346;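 active means compounds that lower survival of DLD-1 colon cancer cells in the luminescence readout, no cutoff given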); details: DLD-1 viability, CellTiter-Glo luminescence; at 20 µM (top of the series)
[9] = target: 6-phosphogluconate dehydrogenase, decarboxylating (Homo sapiens) (UniProt P52209); experiment: inhibition of human phosphogluconate dehydrogenase – biochemical, recombinant enzyme, NADPH absorbance, primary screen (AID 1159550;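 active means at least 20% inhibition of 6-phosphogluconate dehydrogenase activity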); details: recombinant 6PGD, NADPH absorbance 341 nm; at 10 µM; stronger effect = higher value
Chain of 6-phosphogluconate dehydrogenase, decarboxylating (Homo sapiens) (P52209 whole entry, looked up): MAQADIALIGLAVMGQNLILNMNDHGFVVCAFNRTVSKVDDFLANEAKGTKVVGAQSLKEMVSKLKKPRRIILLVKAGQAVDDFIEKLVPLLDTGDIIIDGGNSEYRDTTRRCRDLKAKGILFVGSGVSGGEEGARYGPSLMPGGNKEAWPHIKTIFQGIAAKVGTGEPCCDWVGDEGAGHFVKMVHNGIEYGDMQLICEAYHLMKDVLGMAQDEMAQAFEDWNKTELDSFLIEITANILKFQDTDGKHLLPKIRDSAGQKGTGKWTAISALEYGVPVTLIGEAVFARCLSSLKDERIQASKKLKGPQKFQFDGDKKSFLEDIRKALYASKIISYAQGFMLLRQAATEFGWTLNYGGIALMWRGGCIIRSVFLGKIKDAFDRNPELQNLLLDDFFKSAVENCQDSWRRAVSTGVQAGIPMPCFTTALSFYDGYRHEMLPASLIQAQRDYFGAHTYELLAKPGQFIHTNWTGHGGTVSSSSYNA

[10] = modulation of C. elegans fzo-1 (AID 1259413; call rule not given here;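 further: fzo-1 mutant C. elegans worms in liquid wells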); details: C. elegans fzo-1 modulator screen, mean read-out; stronger effect = higher value
[11] = EMT-state selective cytotoxicity in co-culture – imaging, PC-3E GFP, TEM4-18 mCherry, primary screen (AID 1345086;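 active means compounds killing one labelled cell type while sparing the other, by normalised counts and ratio limits, not self-fluorescent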;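 on all read-outs here: cells exposed to compound for 72 h before imaging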;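 on red/green cell ratio (normalised): normalised mesenchymal count divided by normalised epithelial count so high means epithelial killing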); details: PC-3E GFP / TEM4-18 mCherry co-culture, imaging cell counts, at 1 µM; for red/green cell ratio (normalised): actives lie on both sides, counts scaled to control wells, 1 = unselective
[12] = viability loss with induced miR-34 in A549 – imaging, A549 dox-inducible miR-34, nuclei and caspase counts, primary screen (AID 1347080;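 active means compounds whose cell count with miR-34 switched on is under 0.7 times the count with it off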); details: A549 miR-34 inducible, Hoechst nuclei count, 48 h
[13] = target: NAD(+) hydrolase SARM1 (Homo sapiens) (UniProt Q6SZW1); experiment: blocking NAD cleavage by SARM1 SAM-TIR – cell lysate, NAD-Glo luminescence (AID 1508614;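 active means compound whose remaining NAD level is above about 45 nM, limit read from the data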); details: SAM-TIR HEK293T lysate NADase, at 1 µM, stronger effect = higher value
Chain of NAD(+) hydrolase SARM1 (Homo sapiens) (Q6SZW1 whole entry, looked up, the tested form may be a part): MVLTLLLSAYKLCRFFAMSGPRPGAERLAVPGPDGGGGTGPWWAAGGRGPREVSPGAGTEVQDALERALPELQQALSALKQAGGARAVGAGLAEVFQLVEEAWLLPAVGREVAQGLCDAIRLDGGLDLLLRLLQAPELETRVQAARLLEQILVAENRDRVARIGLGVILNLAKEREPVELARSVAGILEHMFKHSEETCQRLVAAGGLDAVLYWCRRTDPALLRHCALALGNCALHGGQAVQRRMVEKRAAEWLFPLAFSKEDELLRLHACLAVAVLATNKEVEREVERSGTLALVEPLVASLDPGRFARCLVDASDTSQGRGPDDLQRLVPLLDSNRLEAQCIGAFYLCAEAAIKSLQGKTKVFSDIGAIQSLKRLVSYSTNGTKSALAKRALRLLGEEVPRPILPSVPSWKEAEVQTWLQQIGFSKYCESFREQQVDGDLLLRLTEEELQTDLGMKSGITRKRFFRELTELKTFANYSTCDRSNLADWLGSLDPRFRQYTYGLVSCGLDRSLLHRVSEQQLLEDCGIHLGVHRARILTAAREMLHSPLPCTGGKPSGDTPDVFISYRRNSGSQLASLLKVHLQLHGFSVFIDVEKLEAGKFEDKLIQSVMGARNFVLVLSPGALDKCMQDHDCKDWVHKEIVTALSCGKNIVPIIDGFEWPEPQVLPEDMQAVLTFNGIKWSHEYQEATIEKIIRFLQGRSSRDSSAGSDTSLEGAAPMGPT

[14] = target: Mitogen-activated protein kinase 7 (Homo sapiens) (UniProt Q13164); experiment: Gal4-ERK5 driven luciferase induction – cell-based, HTS, primary screen (AID 1508626;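 active means luciferase signal above three times the same-plate solvent-only control wells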;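 further: luciferase driven by Gal4-ERK5 fusion binding five Gal4 sites before minimal TATA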); details: HeLa Gal4-ERK5 transactivation, 18 h, at 5 µM, stronger effect = higher value
Chain of Mitogen-activated protein kinase 7 (Homo sapiens) (Q13164 whole entry, looked up, the tested form may be a part): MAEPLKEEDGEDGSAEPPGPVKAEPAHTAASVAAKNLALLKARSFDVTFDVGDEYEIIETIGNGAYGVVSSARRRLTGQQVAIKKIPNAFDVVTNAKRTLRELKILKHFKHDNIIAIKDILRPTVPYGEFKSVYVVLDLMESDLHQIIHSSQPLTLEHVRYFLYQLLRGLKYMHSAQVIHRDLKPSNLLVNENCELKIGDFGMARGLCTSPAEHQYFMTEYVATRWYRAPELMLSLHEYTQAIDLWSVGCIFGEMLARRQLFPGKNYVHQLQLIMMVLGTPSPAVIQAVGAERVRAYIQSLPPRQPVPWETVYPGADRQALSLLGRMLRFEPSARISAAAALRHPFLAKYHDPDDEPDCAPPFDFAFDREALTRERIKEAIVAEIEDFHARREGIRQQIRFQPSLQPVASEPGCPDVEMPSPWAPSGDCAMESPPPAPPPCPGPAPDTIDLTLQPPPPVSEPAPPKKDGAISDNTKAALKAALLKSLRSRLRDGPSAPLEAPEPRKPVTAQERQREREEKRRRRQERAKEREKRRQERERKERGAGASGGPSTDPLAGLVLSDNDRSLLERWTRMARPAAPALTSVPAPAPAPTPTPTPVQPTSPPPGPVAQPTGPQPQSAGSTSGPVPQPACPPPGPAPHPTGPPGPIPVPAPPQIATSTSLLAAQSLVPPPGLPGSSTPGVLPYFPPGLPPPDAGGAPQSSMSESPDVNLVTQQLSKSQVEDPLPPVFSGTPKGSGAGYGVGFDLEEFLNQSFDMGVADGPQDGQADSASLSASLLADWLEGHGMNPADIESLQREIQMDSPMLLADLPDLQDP

F380Y = experiment: BK channel mutant inhibitors and activators – cell-based, U2OS BacMam, thallium flux, beta subunits, selectivity assay, profiling panel (AID 1259406); details: U2OS BacMam BK variants, at 30 µM;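 further: initial slope of Thallos dye fluorescence rise after thallium is added; log ratio against the mean of 0.3% DMSO vehicle wells on the same plate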
F380Y/beta1 = experiment: as above; details: U2OS BacMam BK variants, at 30 µM
F380Y/beta2Delta = experiment: as above; details: U2OS BacMam BK variants, at 30 µM
[15] = MELAS cybrid and Rieske KO viability enhancers – cell-based, MELAS cybrids, Rieske KO mouse fibroblasts, CellTiter-Glo, primary screen (AID 1508586;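 active means mean z-score across replicates of 1.96 or higher in either the MELAS or the Rieske mutant cell line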;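 further: z relative to plate mean and SD of compound and empty wells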); details: low glucose
[16] = measured here: epithelial PC-3E GFP cell survival
[17] = measured here: mesenchymal TEM4-18 mCherry cell survival
[18] = MELAS cybrid survival, CellTiter-Glo 48 h, stronger effect = higher value
[19] = Rieske KO mouse fibroblast survival, CellTiter-Glo 72 h

## Nc1ncn([C@@H]2O[C@H](CO)[C@@H](O)[C@H]2O)c(=O)n1
[1]; at 10 µM
  nuclear beta-catenin stimulation: 21.7% (inactive)
[1]; stimulation, at 2 µM
  nuclear beta-catenin stimulation: 1.8%
[2]
  insulin secretion stimulation: 0.5% (inactive)
[3]
  viability decrease: 83.3% (active)
[4]
  tube area decrease: 66.1% (active)
[5]
  GLP1 secretion stimulation: -0.3% (inactive)
[6]
  inhibition of viability: 94.3% (active)
[7]
  viability decrease (inhibition): 113% (active)
[8]
  viability decrease (inhibition): 91% (active)
[9]
  inhibition: 4.17% (inactive)
[10]
  mean signal: 231 (inactive)
[11]
  red/green cell ratio (normalised): 0.99 (inactive)
[11]; [16]
  normalised cell number: 0.83
[11]; [17]
  normalised cell number: 0.82
[12]; stronger effect = lower value, cell number ratio, induced over uninduced
  fold change: 0.885 (inactive) and 0.737 (inactive) and 0.556 (active)
[12]; measured here: relative caspase fold change +Dox/-Dox
  fold change: 3.44 and 3.26 and 2.98
[12]; measured here: total cells with miR-34 induction, stronger effect = lower value
  cell count: 1630 and 1960 and 3690
[12]; measured here: total cells without miR-34 induction
  cell count: 1840 and 2660 and 6640
[13]
  remaining NAD: 10 nM (inactive)
[14]
  luciferase signal: 60 AU (inactive)
F380Y
  log fold change Tl+ flux: -0.0337 (inactive)
F380Y/beta1
  log fold change Tl+ flux: -0.0139 (inactive)
F380Y/beta2Delta
  log fold change Tl+ flux: 0.0239 (inactive)

## NC(=O)N1c2ccccc2CC(=O)c2ccccc21
[1]; at 10 µM
  nuclear beta-catenin stimulation: 5.2% (inactive)
[1]; stimulation, at 2 µM
  nuclear beta-catenin stimulation: 1.3%
[2]
  insulin secretion stimulation: -0.8% (inactive)
[3]
  viability decrease: -2.9% (inactive)
[4]
  tube area decrease: 0.9% (inactive)
[5]
  GLP1 secretion stimulation: 0% (inactive)
[6]
  inhibition of viability: 14.9% (inactive)
[7]
  viability decrease (inhibition): 5.4% (inactive)
[8]
  viability decrease (inhibition): 15.6% (inactive)
[9]
  inhibition: 8.8% (inactive)
[10]
  mean signal: 241 (inactive)
[11]
  red/green cell ratio (normalised): 1.05 (inactive)
[11]; [16]
  normalised cell number: 1.04
[11]; [17]
  normalised cell number: 1.09
[15]; [18]
  z-score: -0.278 (inactive) and 0.355 (inactive) and 0.309 (inactive)
[15]; [19]
  z-score: -1.12 and 0.011 and -0.438
[13]
  remaining NAD: 10 nM (inactive)
[14]
  luciferase signal: 56 AU (inactive)
F380Y
  log fold change Tl+ flux: -0.0346 (inactive)
F380Y/beta1
  log fold change Tl+ flux: -0.0277 (inactive)
F380Y/beta2Delta
  log fold change Tl+ flux: -0.0162 (inactive)

## c1ccc2[nH]c(-c3cscn3)nc2c1
[1]; at 10 µM
  nuclear beta-catenin stimulation: 1.5% (inactive)
[1]; stimulation, at 2 µM
  nuclear beta-catenin stimulation: 1.4%
[2]
  insulin secretion stimulation: -1.2% (inactive)
[3]
  viability decrease: -3.75% (inactive)
[4]
  tube area decrease: 13.1% (inactive)
[5]
  GLP1 secretion stimulation: 4.2% (inactive)
[6]
  inhibition of viability: 5.1% (inactive)
[7]
  viability decrease (inhibition): -9.9% (inactive)
[8]
  viability decrease (inhibition): -17.1% (inactive)
[9]
  inhibition: 2.18% (inactive)
[10]
  mean signal: 278 (inactive)
[11]
  red/green cell ratio (normalised): 1.18 (inactive)
[11]; [16]
  normalised cell number: 0.98
[11]; [17]
  normalised cell number: 1.16
[15]; [18]
  z-score: -0.164 (inactive) and 2.01 (active)
[15]; [19]
  z-score: 0.655 and 0.153
[13]
  remaining NAD: 10 nM (inactive)
[14]
  luciferase signal: 12 AU (inactive)
F380Y
  log fold change Tl+ flux: -0.0155 (inactive)
F380Y/beta1
  log fold change Tl+ flux: -0.00469 (inactive)
F380Y/beta2Delta
  log fold change Tl+ flux: -0.00898 (inactive)
